# This is a sample that favours compounds with a hit; in the whole collection about 12% have one here.
# Cycloheximide cs – counter-screen for Shiga toxin inhibitors: cycloheximide protein synthesis inhibition; cell reporter, cycloheximide protein synthesis inhibition counterscreen; max response, %; 12% of 300,000 active; AID 2314; in the data active = max response mostly above about 13%, no sharp cut-off; inactive = mostly below about 14%; also: read at 38.3 µM for the half of the compounds with a filed dose; 0% is about no effect
# Lassa entry inh – Lassa virus entry inhibition; Lassa virus pseudotype entry inhibition, cell reporter; Potency, µM (doses to about 37.9 µM), for the others: at the top dose activity change, negative = inhibition, hits mostly inhibitors; 1.2% of 300,000 active; calls by dose curve; tested in HEK293 cells; also: potency is read from the fitted curve at half-maximal effect; % is scaled to controls: 0 for no effect and ±100 for the full control effect; nearly all actives have a fitted effect of over 50% in size
# Shiga toxin inh – inhibitors of Shiga toxin in Vero cells. inhibition, % at 38.7 µM. Vero cells, Shiga toxin protein synthesis inhibition reporter. AID 2315. 9.2% of 290,000 active; in the data active = inhibition mostly above about 28%, no sharp cut-off; inactive = mostly below about 43%; also: 0% is about no effect
# MARV entry inh – Marburg virus entry inhibition. Marburg virus pseudotyped entry inhibition, cell reporter. AID 540276. Potency, µM (titrated, usually from 37.8 µM), inactives show at the highest dose activity change, negative = inhibition, usual class: inhibitors. 1.8% of 300,000 active; calls by dose curve; tested in HEK293 cells; also: potency is read from the fitted curve at half-maximal effect; % is scaled to controls: 0 for no effect and ±100 for the full control effect
# Starred values were filed as active, the others as inactive; ? = inconclusive; . = not tested or not shown; [ ] = remark or other dose.
SMILES,Cycloheximide cs,Lassa entry inh,Shiga toxin inh,MARV entry inh
Cc1cccc(S(=O)(=O)c2c(N)n(-c3ccccc3)c3nc4ccccc4nc23)c1,-3,4%,1,-24%
CN(C)CCCN(C(=O)c1ccc(C(=O)c2ccccc2)cc1)c1nc2cc3c(cc2s1)OCO3,-12,11µM*,-27,16µM*
COc1ccc(NC(=O)CSc2ccccc2)c([N+](=O)[O-])c1,60*,-8%[46.1 µM],99*,?
O=C(NCCc1ccc(Cl)cc1)c1nnc(Cc2ccc(F)cc2)o1,.,9%[46.1 µM],.,-15%[46.1 µM]
COc1ccc(C(=O)OCC(=O)Nc2ccccc2)cc1[N+](=O)[O-],-1,.,-9,.
C/C=C/c1ccc(OCCCN2C(=O)NC(C)(C)C2=O)c(OC)c1,23*,7%,27,11%
Cc1ccccc1OCCCCn1c(CO)nc2ccccc21,-3,?,-3,?
CCOC(=O)c1[nH]c(C)c(CCC(=O)N2CCN(c3ccc(OC)cc3)CC2)c1C,.,-6%[46.1 µM],.,.
CCN(CC)Cc1c(O)ccc2c1O/C(=C\C=C\c1ccccc1)C2=O,16*,.,106*,.
CCOC(=O)c1c(NC(=S)NNS(=O)(=O)c2ccc(Br)cc2)sc2c1CCCCC2,-2,-12%,-18,-4%
COc1cccc(C2=NOC(C(=O)NCc3ccco3)C2)c1 (stereo not drawn),23,?,21,-26%
O=C(/C=C/c1ccco1)Nc1nnc(-c2ccco2)s1,14*,.,48,.
O=C(NNC(=O)c1ccncc1)Nc1ccc(N=Nc2ccccc2)cc1,.,-2%,.,3%
CCCNC(=O)c1ccc(COc2ccc(Cl)cc2)o1,6,.,-2,.
O=C(/C=C/c1ccco1)Nc1cccc(NC(=O)/C=C/c2ccco2)n1,33*,6%,103*,?
C=CCN(CC=C)C(=S)NC(=O)c1ccc(OC)cc1,1,-3%,23,-19%[46.1 µM]
Cc1ccc2cc(C=O)c(N3CCOCC3)nc2c1C,-3,-11%,.,9%
O=C(Nc1cccc2cccnc12)OC(Cl)(Cl)Cl,22*,.,25,.
O=C1N(Cc2cccc(Cl)c2)C[C@@H]2C[C@@H](c3cccn3-c3ccccn3)N3CCC[C@@]123,1,?,5,?
COc1ccc2cc(C(=O)C3CCCN(C(=O)c4cnn(C(C)C)c4)C3)ccc2c1 (stereo not drawn),11,.,-2,.
COc1ccc(CNC(=O)c2ccc(-c3nc(CSc4ccccc4)c(C)o3)cc2)cc1,.,6%[46.1 µM],.,.
O=C(COc1ccc(Br)cc1)NCc1ccccn1,-3,11%,9,11%
CCOc1ccc(/C=C/c2nc(C#N)c(NCc3ccc(OC)cc3)o2)cc1,.,?,.,6%[46.1 µM]
NNC(=S)NCc1ccc2c(c1)OCO2,3,?,-8,?
COc1ccc2c(c1OC)C(=O)N(c1cccc(C)c1)C2,41*,?,49*,?
SMILES,Cycloheximide cs,Lassa entry inh,Shiga toxin inh,MARV entry inh
COc1ccc(-c2oc3cc(O)c(OC)c(O)c3c(=O)c2OC)cc1,16*,.,15,.
COc1cc(/C(C)=N/NC(=O)Cc2c(C)[nH][nH]c2=O)ccc1O,-4,16%,-8,29%
Cc1ccccc1CN1CCN(CC(=O)NCc2ccc3c(c2)OCO3)C1=O,11,-12%,-15,15%
Cc1nn2c(=O)cc(CSc3nc4ccccc4[nH]3)nc2s1,22*,.,39,.
Cn1cccc1/C=C1\SC(=O)N(c2ccc(O)cc2)C1=O,39*,?,33*,?
Cc1ccc(/C=N/NC(=O)c2ccc3nc[nH]c3c2)s1,21,.,42,.
CC1=C(c2ccc(C)c(C)c2)S(=O)(=O)N=C1N1CCC(C(=O)Nc2cccc(F)c2)CC1,.,-21%[46.1 µM],.,.
O=C(CCN1C(=O)/C(=C/c2ccccc2F)SC1=S)NCCCn1ccnc1,-2,.,-3,.
O=C(NC12CC3CC(CC(C3)C1)C2)c1cc(F)c(F)c(F)c1F,-2,1%[46.1 µM],-2,16%[46.1 µM]
COc1ccc(-c2coc3cc(OC)cc(OC)c3c2=O)cc1,34*,.,49*,.
O=C(Nc1nc2ccccc2[nH]1)c1ccccc1[N+](=O)[O-],35*,.,51*,?
CCn1c(COc2ccc(C)cc2)nc2ccccc21,44*,?,79*,?
O=C(CSC1=NS(=O)(=O)c2ccccc2N1)NCCc1ccccc1,.,14%[46.1 µM],.,-2%
COCCn1c(-c2ccccc2)nc2c(c(=O)c3ccccc3n2C)c1=O,1,-3%,13,?
Cc1ccc(SCC(=O)NC2CCCCCC2)cc1,30*,16%,67*,?
O=C(Nc1cccc(-c2nc3ccccc3[nH]2)c1)c1ccco1,17,-21%,42*,?
CCC(=O)Nc1ccc2oc(-c3cccnc3)nc2c1,35*,?,48*,6%
CCCCOc1ccc(-c2cn3ccccc3n2)cc1[N+](=O)[O-],62*,?,103*,?
O=C(Nc1nnc(Cc2ccccc2)s1)c1cccs1,25*,8%,41,6%
CC(C)CCN1CCN(Cc2cccc3cccnc23)CC1CCO (stereo not drawn),-1,12%,-7,-1%[46.1 µM]
O=C1CN(C(=O)COc2ccccc2F)c2ccccc2N1,-6,4%,15,15%
Cc1ccc(-c2nnc(-c3cccc4ccccc34)o2)cc1,.,?,.,5%
O=C(c1ccc2ccccc2n1)N1CCN(c2ccccc2O)CC1,52*,-21%,88*,3%
COc1ccc(NC(=O)c2sc3nc(C)c(C(=O)Nc4ccc(Cl)cc4)c(-c4ccc(Br)cc4)c3c2N)cc1,.,3%[46.1 µM],.,?
Clc1ccc(OCc2cnc(Cl)s2)cc1,26*,1%,49,1%
SMILES,Cycloheximide cs,Lassa entry inh,Shiga toxin inh,MARV entry inh
Cc1ccc(C)c(NC(=S)NNC(=O)c2csc(C(C)C)c2)c1,18*,-12%,28,-11%
COc1cccc(CN2CCCN(CC(=O)Nc3ccc4c(c3)OCCO4)S2(=O)=O)c1,.,-9%[46.1 µM],.,.
Cc1ccc(N2Cc3ccccc3C2=S)cc1,37*,?,82*,?
Cc1nnc(SCC(=O)N/N=C/c2ccc(-c3ccc(C)c(Cl)c3)o2)s1,17*,?,40,-25%
Cc1ccc(OCCCCN2CCCCC2)cc1,1,.,-1,.
Cc1cccc(N(C)C(=O)c2cnn(-c3ccccc3)c2C)c1,24*,.,40*,.
COc1ccc(NC(=O)CN2c3cccc4cccc(c34)S2(=O)=O)c(OC)c1,14*,-15%,23,-14%
C/C(=N\NC(=O)c1sccc1C)c1ccncc1,44*,-1%[46.1 µM],109*,17%[46.1 µM]
CCN(CC)CCOCCOC(=O)C1(c2ccccc2)CCCC1,.,?,.,16µM*
CC(C)CCOc1ccc(CO[C@@H]2[C@H]3OC(C)(C)O[C@H]3O[C@@H]2C(O)CO)cc1 (stereo partly drawn),0,.,-14,.

# High-throughput results (PubChem)
